For six compounds, outcome and AC50 results are on record in PubChem BioAssay (EPA / NIEHS).

Several values for one entry are separate records, joined by “and”; a condition that tells them apart may be missing. Identical values can stand only once. Some compounds were tested as several samples or in several runs, with calls that do not always agree. Activity calls are given as the source filed them. The calls were made as follows: active = hit-call score of the fitted dose curve at least 0.9, where 1 is the maximum; inactive = score below 0.9.

Experiment [1] can be described thus: ATG_M_61_CIS: Attagene CIS-FACTORIAL HepG2 Assay for M61 Transcription Factor (Internal Marker) (AID 2282937). Particulars: HepG2 Attagene CIS-FACTORIAL M61 internal marker reporter; actives raise or lower the signal. The method, boiled down:
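Background-control endpoint: HepG2 cells with cis-regulated reporter constructs, 24 h exposure, reporter mRNA detected via fluorescent primer extension and capillary electrophoresis; values from bidirectional fitting with DMSO baseline.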

Experiment [2] in a line: ATG_EGR_CIS: Attagene CIS-FACTORIAL HepG2 Assay for human Early Growth Response 1 (EGR1) (AID 2282938). Particulars: HepG2 Attagene CIS-FACTORIAL EGR reporter mRNA; actives raise or lower the signal. Put shortly:
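Endpoint derived by bidirectional fitting versus DMSO vehicle. Method: cis-promoter reporter units transfected into HepG2, 24 h dosing, RNA isolation, RT-PCR with 6-FAM primer extension and HpaI digestion, then capillary electrophoresis fluorescence detection.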

The nature of experiment [3]: ATG_M_19_CIS: Attagene CIS-FACTORIAL HepG2 Assay for M19 Transcription Factor (Internal Marker) (AID 2282939). Particulars: HepG2 Attagene CIS-FACTORIAL M19 internal marker reporter; actives raise or lower the signal. The method, boiled down: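 Chemical-treated HepG2 (24 h) with MRTU constructs; reporter transcripts detected by fluorescent RT-PCR fragment analysis on capillary electrophoresis. Internal background marker, DMSO as baseline.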

Experiment [4] can be described thus: ATG_ERE_CIS: Attagene CIS-FACTORIAL HepG2 Assay for Estrogen Response Element (ERE) (AID 2282940). Particulars: HepG2 ERE cis-reporter, Attagene RNA transcript; actives raise or lower the signal. Put shortly:
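Human liver cells (HepG2) bearing transiently transfected, promoter-regulated reporter units were exposed 24 h. Reporter mRNA induction was detected by capillary electrophoresis of labelled RT-PCR products and fitted bidirectionally to DMSO.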

Experiment [5] can be described thus: ATG_Ets_CIS: Attagene CIS-FACTORIAL HepG2 Assay for human Erythroblast Transformation Specific (ETS) (AID 2282941). Particulars: HepG2 ETS cis-reporter transcription, actives raise or lower the signal. The method, boiled down: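 RT-PCR/capillary electrophoresis fluorescence read-out of reporter mRNA; HepG2 transient multi-reporter transfection; 24 h compound exposure; gain or loss of signal fitted bidirectionally relative to DMSO.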

Experiment [6] concerns the target Hepatocyte nuclear factor 3-beta (Homo sapiens) (UniProt Q9Y261). Put plainly: ATG_FoxA2_CIS: Attagene CIS-FACTORIAL HepG2 Assay for human Forkhead box A2 (FOXA2) (AID 2282942). The note with it: HepG2 cis-reporter transcription factor activity, 24 h; actives raise or lower the signal. Put shortly:
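Measured: reporter mRNA induction or loss in HepG2 transiently carrying multiple cis-regulated reporter units, 24 h after dosing. Quantified by RT-PCR plus capillary electrophoresis, normalised to DMSO.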

Experiment [7] in a line: ATG_FoxO_CIS: Attagene CIS-FACTORIAL HepG2 Assay for human Forkhead box O (FoxO) (AID 2282943). The note with it: HepG2 Attagene cis-reporter, FoxO element, mRNA; actives raise or lower the signal. The method, boiled down: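 HepG2 cells transiently transfected with cis-element-driven reporter units report endogenous FoxO activity. After 24 h chemical exposure, reporter mRNA quantified by RT-PCR, fluorescent labeling, HpaI digestion and capillary electrophoresis; bidirectional fit versus DMSO.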

Experiment [8] can be described thus: ATG_GATA_CIS: Attagene CIS-FACTORIAL HepG2 Assay for human GATA Binding Protein (AID 2282944). The note with it: HepG2 GATA cis-element reporter, Attagene multiplex mRNA; actives raise or lower the signal. The method, boiled down:
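Transfected cis-reporter HepG2 cells were treated with chemicals for 24 hours. Total RNA was then converted to cDNA, amplified with reporter-specific primers and analysed by fluorescent capillary electrophoresis, using DMSO-treated wells as baseline.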

The nature of experiment [9]: ATG_GLI_CIS: Attagene CIS-FACTORIAL HepG2 Assay for human Zinc Finger Protein GLI1 (AID 2282945). Particulars: HepG2, Attagene cis-factorial reporter mRNA, GLI element; actives raise or lower the signal. Put shortly:
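Transiently transfected HepG2 cells report endogenous transcription factor activity via cis-element-driven reporter units. After 24 h compound exposure, reporter mRNA was measured by RT-PCR with capillary electrophoresis; bidirectional fitting against DMSO baseline.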

The nature of experiment [10]: ATG_GRE_CIS: Attagene CIS-FACTORIAL HepG2 Assay for human Glucocorticoid Response Elements (GRE) (AID 2282947). Particulars: HepG2 GRE cis-reporter, Attagene multiplex mRNA; actives raise or lower the signal. Put shortly:
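Fluorescence intensity of reporter-specific cDNA fragments, separated by capillary electrophoresis, provides the signal. Constructs carry cis-regulating promoters in transiently transfected HepG2 liver cells; 24 h incubation; fitting is bidirectional against DMSO.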

The nature of experiment [11]: ATG_ISRE_CIS: Attagene CIS-FACTORIAL HepG2 Assay for human Interferon Regulatory Factor 1 (IRF1) binding to an Interferon-Stimulated Response Element (ISRE) (AID 2282948). Particulars: HepG2 ISRE cis-reporter (Attagene), mRNA transcription readout; actives raise or lower the signal. Put shortly:
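Read-out: fluorescent RT-PCR products resolved by capillary electrophoresis, reporting endogenous transcription factor activity via ISRE-driven reporter mRNA in transfected HepG2 cells dosed for 24 h; gain or loss fitted relative to DMSO.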

The nature of experiment [12]: ATG_M_32_CIS: Attagene CIS-FACTORIAL HepG2 Assay for M32 Transcription Factor (Internal Marker) (AID 2282949).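 Also: background control marker of the multiplexed CIS panel rather than a real target.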 The note with it: HepG2 Attagene cis-factorial M32 reporter, mRNA; actives raise or lower the signal. Put shortly:
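HepG2 transfectants (cis-regulated reporter transcription units) dosed 24 h. Reporter mRNA by RT-PCR plus CE, analysed as gain or loss relative to DMSO.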

Experiment [13] is described as follows: ATG_M_06_CIS: Attagene CIS-FACTORIAL HepG2 Assay for M06 Transcription Factor (Internal Marker) (AID 2282950). Particulars: HepG2 Attagene CIS-FACTORIAL M06 internal marker reporter; actives raise or lower the signal. The method, boiled down: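 Cells (HepG2, transiently carrying cis-driven reporter units) receive chemical for 24 h before RNA isolation. Reporter cDNA is PCR-amplified, FAM-labelled by primer extension, HpaI-digested and sized on a capillary analyser.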

Experiment [14] deals with Hypoxia-inducible factor 1-alpha (Homo sapiens) (UniProt Q16665). Put plainly: ATG_HIF1a_CIS: Attagene CIS-FACTORIAL HepG2 Assay for human Hypoxia Inducible Factor 1 (HIF1A) (AID 2282951). The note with it: HepG2 Attagene cis-factorial HIF1a reporter transcription; actives raise or lower the signal. The method, boiled down:
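Dosed 24 h, transfected HepG2 cells yielded total RNA whose reporter transcripts were RT-PCR-amplified and sized by capillary electrophoresis using fluorescent labelling; DMSO defined baseline, with gain and loss of signal both fitted.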

Experiment [15] concerns the target Hepatocyte nuclear factor 6 (Homo sapiens) (UniProt Q9UBC0). In words: ATG_HNF6_CIS: Attagene CIS-FACTORIAL HepG2 Assay for human Hepatocyte Nuclear Factor 6 (HNF6) (AID 2282952). Particulars: HepG2 Attagene cis-factorial HNF6 reporter transcription; actives raise or lower the signal. Put shortly: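 Twenty-four-hour chemical treatment of reporter-transfected HepG2 cells precedes RNA isolation, DNase-treated reverse transcription and PCR of reporter sequences. Labelled fragments are sized by capillary electrophoresis and fitted bidirectionally versus DMSO.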

In experiment [16] the target is Heat shock factor protein 1 (Homo sapiens) (UniProt Q00613). Put plainly: ATG_HSE_CIS: Attagene CIS-FACTORIAL HepG2 Assay for human Heat Shock Transcription Factor 1 (HSE) (AID 2282953). Particulars: HepG2 HSE cis-reporter, Attagene RNA transcription; actives raise or lower the signal. The method, boiled down: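 Liver-derived HepG2 cells carry transiently introduced multiple reporter units governed by cis promoters. Reporter RNA measured 24 h post-dose through reverse transcription, PCR amplification, fluorescent labelling and capillary electrophoresis, normalised to DMSO.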
Sequence of Heat shock factor protein 1 (Homo sapiens) (Q00613 whole entry, looked up): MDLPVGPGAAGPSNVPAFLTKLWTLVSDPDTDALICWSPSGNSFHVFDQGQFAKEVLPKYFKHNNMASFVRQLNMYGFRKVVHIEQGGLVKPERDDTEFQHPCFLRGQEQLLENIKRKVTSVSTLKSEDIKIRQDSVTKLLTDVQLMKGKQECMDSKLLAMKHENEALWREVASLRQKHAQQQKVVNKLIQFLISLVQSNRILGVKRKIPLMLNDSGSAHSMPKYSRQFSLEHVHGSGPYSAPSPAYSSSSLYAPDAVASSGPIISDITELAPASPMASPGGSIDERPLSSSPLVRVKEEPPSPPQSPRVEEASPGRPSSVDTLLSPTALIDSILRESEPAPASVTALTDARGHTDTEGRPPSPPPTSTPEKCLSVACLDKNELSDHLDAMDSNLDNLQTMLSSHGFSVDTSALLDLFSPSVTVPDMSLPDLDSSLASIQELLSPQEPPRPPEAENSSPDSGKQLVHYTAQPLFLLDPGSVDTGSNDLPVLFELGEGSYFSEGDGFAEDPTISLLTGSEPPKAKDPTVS

Experiment [17] can be described thus: ATG_MRE_CIS: Attagene CIS-FACTORIAL HepG2 Assay for human Metal Responsive Element (MRE) (AID 2282954). The note with it: HepG2 MRE cis-reporter transcription, Attagene multiplex; actives raise or lower the signal. Put shortly: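 Measured here is mRNA induction from an MRE cis-element reporter in HepG2 after 24 h, quantified by fluorescence of labelled RT-PCR products on capillary electrophoresis; gain- and loss-of-signal fits use DMSO as baseline.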

Experiment [18] is described as follows: ATG_PBREM_CIS: Attagene CIS-FACTORIAL HepG2 Assay for human Phenobarbital-responsive Enhancer Module (PBREM) (AID 2282955). Particulars: HepG2 PBREM cis-reporter, Attagene multiplexed transcription; actives raise or lower the signal. Put shortly: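 Transfected liver-derived HepG2 cells exposed 24 h; PBREM reporter transcript quantified via RT-PCR and capillary electrophoresis, with activity in either direction referenced to DMSO.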

The target in experiment [19] is Bile acid receptor (Homo sapiens) (UniProt Q96RI1). In words: ATG_IR1_CIS: Attagene CIS-FACTORIAL HepG2 Assay for human Nuclear Receptor Subfamily 1 Group H Member 4 (NR1H4), IR1 submotif (AID 2282946). Particulars: IR1 reporter transcription, actives raise or lower the signal. Put shortly:
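Fluorescence of capillary-separated, HpaI-digested RT-PCR reporter products gave IR1-element mRNA induction in HepG2 cells 24 h after dosing. Endogenous transcription factors drove the cis-regulated reporters; activity was fitted bidirectionally against DMSO.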

Sequence of Hypoxia-inducible factor 1-alpha (Homo sapiens) (Q16665 whole entry, looked up): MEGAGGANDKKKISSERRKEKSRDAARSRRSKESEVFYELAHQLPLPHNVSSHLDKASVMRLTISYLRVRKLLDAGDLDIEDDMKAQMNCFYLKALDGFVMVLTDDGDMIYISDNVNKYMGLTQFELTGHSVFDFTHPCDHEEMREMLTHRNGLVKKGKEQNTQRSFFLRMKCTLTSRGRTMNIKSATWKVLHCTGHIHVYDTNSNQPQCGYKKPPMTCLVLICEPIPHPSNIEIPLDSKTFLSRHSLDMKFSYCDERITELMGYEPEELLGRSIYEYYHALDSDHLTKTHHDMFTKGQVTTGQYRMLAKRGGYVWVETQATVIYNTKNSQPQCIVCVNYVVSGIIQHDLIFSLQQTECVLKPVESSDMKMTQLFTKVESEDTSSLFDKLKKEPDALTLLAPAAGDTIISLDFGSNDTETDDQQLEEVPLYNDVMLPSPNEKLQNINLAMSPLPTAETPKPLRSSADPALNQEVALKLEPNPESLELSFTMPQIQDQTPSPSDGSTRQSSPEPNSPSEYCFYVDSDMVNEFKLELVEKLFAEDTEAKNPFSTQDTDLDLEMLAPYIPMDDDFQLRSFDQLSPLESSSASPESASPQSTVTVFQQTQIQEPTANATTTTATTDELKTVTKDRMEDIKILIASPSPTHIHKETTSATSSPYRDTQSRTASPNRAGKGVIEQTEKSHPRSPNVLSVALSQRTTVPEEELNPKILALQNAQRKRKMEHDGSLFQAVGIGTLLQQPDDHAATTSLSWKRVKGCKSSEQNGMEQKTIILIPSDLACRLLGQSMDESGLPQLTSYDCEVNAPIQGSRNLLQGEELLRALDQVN
Sequence of Hepatocyte nuclear factor 3-beta (Homo sapiens) (Q9Y261 whole entry, looked up): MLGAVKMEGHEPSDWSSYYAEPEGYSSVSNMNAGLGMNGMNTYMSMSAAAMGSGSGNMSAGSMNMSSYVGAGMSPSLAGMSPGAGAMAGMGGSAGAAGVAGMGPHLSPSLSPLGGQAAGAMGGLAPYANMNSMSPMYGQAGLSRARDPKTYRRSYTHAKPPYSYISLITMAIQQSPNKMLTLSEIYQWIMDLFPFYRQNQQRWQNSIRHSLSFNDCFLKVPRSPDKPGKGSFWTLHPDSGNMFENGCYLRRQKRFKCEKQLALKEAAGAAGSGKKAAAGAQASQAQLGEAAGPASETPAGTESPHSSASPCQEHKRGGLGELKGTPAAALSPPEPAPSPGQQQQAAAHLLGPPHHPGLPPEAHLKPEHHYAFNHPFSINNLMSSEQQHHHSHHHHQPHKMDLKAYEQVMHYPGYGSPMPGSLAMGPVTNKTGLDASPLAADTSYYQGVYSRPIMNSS
Sequence of Hepatocyte nuclear factor 6 (Homo sapiens) (Q9UBC0 whole entry, looked up, the tested form may be a part): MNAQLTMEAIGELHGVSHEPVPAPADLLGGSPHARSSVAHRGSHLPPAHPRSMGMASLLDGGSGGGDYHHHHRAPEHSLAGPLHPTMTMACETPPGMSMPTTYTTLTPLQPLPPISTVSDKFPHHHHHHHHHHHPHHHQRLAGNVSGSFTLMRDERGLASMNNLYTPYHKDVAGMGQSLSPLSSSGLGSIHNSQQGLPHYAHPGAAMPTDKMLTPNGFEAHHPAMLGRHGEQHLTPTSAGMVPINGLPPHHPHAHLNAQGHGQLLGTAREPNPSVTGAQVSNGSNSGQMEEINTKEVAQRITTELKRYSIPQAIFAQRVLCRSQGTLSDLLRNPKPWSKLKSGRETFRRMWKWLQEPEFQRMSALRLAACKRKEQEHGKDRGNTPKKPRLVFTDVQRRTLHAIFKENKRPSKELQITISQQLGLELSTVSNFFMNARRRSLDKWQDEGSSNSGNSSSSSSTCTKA
Sequence of Bile acid receptor (Homo sapiens) (Q96RI1 whole entry, looked up): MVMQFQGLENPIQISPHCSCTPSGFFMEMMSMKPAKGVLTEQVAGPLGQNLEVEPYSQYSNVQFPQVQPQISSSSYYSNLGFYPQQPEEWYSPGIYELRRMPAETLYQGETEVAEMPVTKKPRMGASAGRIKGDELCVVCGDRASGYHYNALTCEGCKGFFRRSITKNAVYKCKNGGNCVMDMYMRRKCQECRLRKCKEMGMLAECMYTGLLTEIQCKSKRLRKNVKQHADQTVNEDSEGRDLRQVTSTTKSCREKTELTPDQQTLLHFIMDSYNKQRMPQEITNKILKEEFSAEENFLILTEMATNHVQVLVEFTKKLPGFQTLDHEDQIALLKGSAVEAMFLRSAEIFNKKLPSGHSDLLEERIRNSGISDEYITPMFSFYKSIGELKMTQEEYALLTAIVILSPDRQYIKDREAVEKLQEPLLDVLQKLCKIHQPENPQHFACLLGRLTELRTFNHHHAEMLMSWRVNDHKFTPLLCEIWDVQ

With `Nn1cnnc1`, the result in experiment [1], in experiment [2], in experiment [3], in [5], in [6] and in experiment [7] was inactive. Besides, the outcome in experiment [8], in experiment [9], in experiment [10], in experiment [11], in experiment [12] and in experiment [13] was inactive. The call in experiment [14], in [15], in experiment [16], in [17] and in experiment [18] was inactive. The concentration at half-maximal activity (AC50) in [4] is 39.5 µM (active).

Consider `N#Cc1ccc(N(CC(N)=O)CC(F)(F)F)cc1C(F)(F)F`, for which the compound was classed as inactive in experiment [1], in experiment [3], in [4], in experiment [5], in experiment [6] and in experiment [7]. Besides, the compound was classed as inactive in experiment [8], in experiment [9], in experiment [19], in experiment [11], in experiment [12] and in experiment [13]. Also, the compound was classed as inactive in [14], in [15], in experiment [16] and in [17]. For the same compound, the AC50 in experiment [2] is 25.3 µM (active).

`Cc1cc(O)ccc1Cl`: the result in experiment [1], in [2], in experiment [3], in experiment [5], in [6] and in [7] was inactive. The result in experiment [8], in experiment [9], in [19], in experiment [10], in experiment [11] and in experiment [12] was inactive. Moreover, the outcome in experiment [13], in experiment [14], in experiment [15], in experiment [16] and in experiment [17] was inactive. For the same compound, the AC50 in experiment [4] is 48.5 µM (active).

For `CCC(=O)O[C@H]1CC[C@H]2[C@@H]3CCC4=CC(=O)CC[C@]4(C)[C@H]3CC[C@]12C`, the result in experiment [1], in [3], in [5], in experiment [6], in experiment [7] and in experiment [8] was inactive. Moreover, the compound was called inactive in [9], in experiment [10], in experiment [11], in [12], in experiment [13] and in experiment [14]. The outcome in [15] and in experiment [18] was inactive. The AC50 was 100 µM (active) and 77.1 µM (active) and 129 µM (active) in experiment [2]; 9.04 nM (active) and 9.14 nM (active) and 8.84 nM (active) in experiment [4]; 187 µM (active) in experiment [6]; 135 µM (active) and 185 µM (active) in experiment [7]; 140 µM (active) in experiment [8]; 157 µM (active) in experiment [10]. The AC50 is 100 µM (active) and 131 µM (active) in [11]; 100 µM (active) and 122 µM (active) in experiment [14]; 169 µM (active) and 187 µM (active) in [15]; 159 µM (active) [middle of 4 runs] in experiment [16]; 136 µM (active) [middle of 4 runs] in [17]; 136 µM (active) and 100 µM (active) in [18].

On to `COS(=O)(=O)OC`, for which the compound was classed as inactive in experiment [1], in experiment [2], in [3], in experiment [4], in [5] and in experiment [6]. Moreover, the outcome in experiment [7], in experiment [8], in experiment [9], in experiment [10], in experiment [11] and in experiment [12] was inactive. Moreover, the outcome in experiment [13], in experiment [15], in [16] and in [17] was inactive. Moreover, the AC50 in experiment [14] was 26.9 µM (active).

As to `CCCCCCCCCc1ccc(O)cc1`, the outcome in [1], in experiment [2], in experiment [3], in experiment [5], in experiment [6] and in [7] was inactive. The call in experiment [8], in experiment [9], in experiment [11], in [12], in experiment [13] and in [14] was inactive. Further, the result in experiment [15], in [16], in experiment [17] and in experiment [18] was inactive. Further, the AC50 is 49.7 µM (active) in experiment [8]; 184 µM (active) in experiment [9]; 166 µM (active) in [12]; 178 µM (active) in [14]; 145 µM (active) in experiment [15]; 17.5 µM (active) in [17].
